Test results: the supplement of paper PMC6089552
“And” between values parts separate entries of the source, which are not always exact repeats. Identical values can stand only once. Hit rate of the full screen: of about 3,200 compounds, about 300 (9.4%) showed activity. For the sample, actives were picked, then their nearest neighbours and some compounds at random.

System: A673/TR/shEF
Experiment: cell viability (LOESS-normalised, relative to median of negative controls) (log2 ratio); higher = more viable cells (less compound effect), active = hit call of the paper (over 3 MAD below the median)
Settings: treatment time: 72 h
Method in brief: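 A673/TR/shEF Ewing sarcoma cells (1,500 per well, 384-well plates) were grown with or without doxycycline to induce EWS-FLI1 shRNA knockdown, starting 24 h before compounds. Library compounds at two or more concentrations, with DMSO controls, were added for three days. Cell viability was read by CellTiter-Glo luminescence on an Envision reader, then LOESS-corrected per plate, divided by the median of negative controls and log2-transformed. Hits were wells at least three median absolute deviations from the median of all screened wells.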

[1] = 0.25 µM, library screen: screen1, EWS-FLI1 expression: high (no doxycycline)
[2] = 0.25 µM, library screen: screen1, EWS-FLI1 expression: low (doxycycline-induced shRNA knockdown)
[3] = 2.5 µM, library screen: screen1, EWS-FLI1 expression: high (no doxycycline)
[4] = 2.5 µM, library screen: screen1, EWS-FLI1 expression: low (doxycycline-induced shRNA knockdown)
[5] = 0.25 µM, library screen: screen2, EWS-FLI1 expression: high (no doxycycline)
[6] = 0.25 µM, library screen: screen2, EWS-FLI1 expression: low (doxycycline-induced shRNA knockdown)
[7] = 2.5 µM, library screen: screen2, EWS-FLI1 expression: high (no doxycycline)
[8] = 2.5 µM, library screen: screen2, EWS-FLI1 expression: low (doxycycline-induced shRNA knockdown)

Measured: cell viability (log2)

CC1(C)COC(CC(=O)O)CN1 (stereo not drawn)
inactive: [1] 0.11 | [2] 0.00312 | [3] 0.108 | [4] 0.0408

COc1cc2c(cc1OC)[C@@H]1C(=O)c3c(cc4c(c3O)C=CC(C)(C)O4)O[C@@H]1CO2
inactive: [1] -0.0181 | [2] -0.000972 | [4] -0.0174
active: [3] -0.392

COc1ccc2c(c1)O[C@@H]1COc3cc(OC)c(OC)cc3[C@@H]1C2=O
inactive: [1] -0.0338 | [2] 0.0823 | [3] -0.0122 | [4] -0.0233

CCC(C)C(=O)c1c(O)c(C)c2oc3c(C)c(O)c(C(=O)C(C)CC)c(O)c3c2c1O (stereo not drawn)
inactive: [1] 0.0233 | [2] 0.116 | [4] -0.0271
active: [3] -0.592

CCSc1nnc(-c2ccc([N+](=O)[O-])cc2)n1-c1ccccc1
inactive: [1] 0.0862 | [2] 0.0888 | [3] 0.0629 | [4] 0.153

CC(=O)O[C@H]1CC[C@@]2(C)C(C[C@@H](OC(C)=O)[C@@]3(C)C4=CC(=O)OC(c5ccoc5)[C@]4(C)CCC23)C1(C)C (stereo partly drawn)
inactive: [1] 0.121 | [2] 0.145 | [3] 0.126 | [4] 0.124

CC(C)=CCC/C(C)=C/CC/C(C)=C/CO
inactive: [1] 0.153 | [2] 0.0866 | [3] 0.208 | [4] 0.106

CSc1nc(N)c2ncn(C3OC(COP(=O)(O)OP(=O)(O)O)C(O)C3O)c2n1 (stereo not drawn)
inactive: [5] 0.0889 | [6] 0.0973 | [7] 0.157 | [8] 0.0918

COc1c(CC(=O)c2cc3c(cc2O)OC(C)(C)C(O)C3)ccc2c1C=CC(C)(C)O2 (stereo not drawn)
inactive: [1] 0.0608 | [2] -0.00504 | [3] 0.0765 | [4] 0.0703

C[C@@H]1CC[C@@]23CCC4(C)[C@@](C=CC5[C@@]6(C)CCC(=O)C(C)(C)C6CC[C@]54C)(OC2=O)C3[C@H]1C (stereo partly drawn)
inactive: [1] 0.12 | [2] 0.0225 | [3] 0.0629 | [4] 0.0141

CCCCC(CC)CN=C(N)NC(N)=NCCCCCCN=C(N)NC(N)=NCC(CC)CCCC (stereo not drawn)
inactive: [1] 0.103 and 0.0973 | [2] 0.044 and 0.0691 | [3] 0.127 and 0.022 | [4] 0.0795 and 0.0454

COc1cccc(N2C(=O)C(=Cc3cccc(O)c3)SC2=S)c1
inactive: [1] 0.113 | [2] 0.0758 | [3] 0.133 | [4] 0.182

COc1cc(C(=O)N2CCOCC2)c([N+](=O)[O-])cc1OC
inactive: [1] 0.0993 | [2] 0.0316 | [3] 0.0928 | [4] -0.0159

COc1ccc(-c2coc3cc(O)ccc3c2=O)cc1
inactive: [2] 0.0672 | [3] 0.234 | [4] 0.103
active: [1] -0.6

COc1ccc(-c2coc3cc(OC)ccc3c2=O)cc1
inactive: [1] 0.121 | [2] 0.0353 | [3] 0.128 | [4] 0.0908

O=c1c(-c2ccc(O)cc2)coc2cc(O)ccc12
inactive: 0.025 µM, library screen: screen1, EWS-FLI1 expression: high (no doxycycline) -0.0377 | 0.025 µM, library screen: screen1, EWS-FLI1 expression: low (doxycycline-induced shRNA knockdown) -0.0297 | 0.103 µM, library screen: screen3, EWS-FLI1 expression: high (no doxycycline) 0.0817 | 0.103 µM, library screen: screen3, EWS-FLI1 expression: low (doxycycline-induced shRNA knockdown) 0.0853 | [1] 0.184 | [2] 0.0911 | [5] 0.184 | [6] 0.099 | 0.308 µM, library screen: screen3, EWS-FLI1 expression: high (no doxycycline) 0.12 | 0.308 µM, library screen: screen3, EWS-FLI1 expression: low (doxycycline-induced shRNA knockdown) 0.0897 | 0.926 µM, library screen: screen3, EWS-FLI1 expression: high (no doxycycline) 0.0631 | 0.926 µM, library screen: screen3, EWS-FLI1 expression: low (doxycycline-induced shRNA knockdown) 0.0867 | [3] 0.11 | [4] 0.0867 | [7] 0.118 | [8] 0.117 | 2.8 µM, library screen: screen3, EWS-FLI1 expression: high (no doxycycline) 0.137 | 2.8 µM, library screen: screen3, EWS-FLI1 expression: low (doxycycline-induced shRNA knockdown) 0.123 | 8.3 µM, library screen: screen3, EWS-FLI1 expression: high (no doxycycline) 0.161 | 8.3 µM, library screen: screen3, EWS-FLI1 expression: low (doxycycline-induced shRNA knockdown) 0.0904 | 25 µM, library screen: screen1, EWS-FLI1 expression: high (no doxycycline) 0.0121 | 25 µM, library screen: screen1, EWS-FLI1 expression: low (doxycycline-induced shRNA knockdown) 0.0753 | 25 µM, library screen: screen3, EWS-FLI1 expression: high (no doxycycline) 0.114 | 25 µM, library screen: screen3, EWS-FLI1 expression: low (doxycycline-induced shRNA knockdown) 0.0782

NNCCc1ccccc1
active: [7] -0.435 | [8] -0.392
inactive: [1] 0.0542 | [2] 0.11 | [5] 0.136 | [6] -0.0727 | [3] 0.2 | [4] 0.188

CC(=O)O[C@@H]1C[C@H]2C(C)(C)C(=O)[C@@H]3O[C@@H]3[C@]2(C)[C@H]2CC[C@@]3(C)[C@H](c4ccoc4)OC(=O)[C@H]4O[C@]43[C@@]21C
inactive: [1] 0.0357 | [2] 0.0669 | [3] 0.155 | [4] 0.138

COc1cc2c(cc1-c1coc3c4c(c(OC)cc3c1=O)OC(C)(C)C=C4)OCO2
inactive: [1] 0.082 | [2] 0.0865 | [3] 0.173 | [4] 0.0953

CCCCCCCCCCCCCCCCCC(=O)OC[C@H](COP(=O)(O)OCC(O)COP(=O)(O)OC[C@@H](COC(=O)CCCCCCCCCCCCCCCCC)OC(=O)CCCCCCCCCCCCCCCCC)OC(=O)CCCCCCCCCCCCCCCCC (stereo partly drawn)
inactive: [1] 0.0223 | [2] 0.0715 | [3] 0.128 | [4] 0.138

CC(=O)O[C@H]1C[C@@H](OC(C)=O)C(C)(C)C2C[C@@H](OC(C)=O)[C@@]3(C)C4=CC(=O)O[C@@H](c5ccoc5)[C@]4(C)CCC3[C@]21C (stereo partly drawn)
active: [3] -0.853 | [4] -0.345
inactive: [1] 0.0506 | [2] 0.0595

CCOC(=O)c1oc2c(OC)c(O)cc(O)c2c(=O)c1-c1cc(OC)c(OC)c(OC)c1
inactive: [1] 0.036 | [2] 0.0305 | [3] -0.00359 | [4] -0.108

CC=C(C)C(=O)OC1[C@@H]2C=C3C4CC(=O)O[C@@H](c5ccoc5)[C@]4(C)CCC3[C@@](C)(C2=O)[C@@H](C(O)C(=O)OC)C1(C)C (stereo partly drawn)
inactive: [1] 0.075 | [2] -0.00745 | [3] 0.149 | [4] 0.0968

Cc1c(O)c(C(=O)CC(C)C)c2oc3c(C(=O)CC(C)C)c(O)c(C)c(O)c3c2c1O
inactive: [1] 0.0407 | [2] 0.0843 | [3] 0.0935 | [4] 0.0892

COc1cc2c(cc1OC)[C@@H]1C(=O)c3c(O)cc4c(c3O[C@@H]1CO2)C=CC(C)(C)O4
inactive: [4] -0.138
active: [1] -0.205 | [2] -0.261 | [3] -0.213

CC(=O)c1c(O)c(C)c(O)c2c1oc1c(C(C)=O)c(O)c(C)c(O)c12
inactive: [1] 0.0278 | [2] -0.0408 | [3] 0.0533 | [4] 0.172

COC(=O)C1=C(C)N=C2SCCC(=O)N2C1c1ccc(OC)cc1 (stereo not drawn)
inactive: [1] 0.0178 | [2] 0.0759 | [3] 0.0162 | [4] 0.0699

CCOc1cccc(C(=O)c2ccc(O)c(O)c2O)c1
inactive: [1] 0.0703 | [2] 0.005 | [3] 0.0783 | [4] 0.0694

CN1CCN(c2nc3ccccn3c(=O)c2/C=C2\SC(=S)N(CC3CCCO3)C2=O)CC1 (stereo not drawn)
inactive: [1] 0.134 | [2] 0.0801 | [3] 0.0647 | [4] 0.048

CC(C)=CCc1c(O)c(C(=O)CC(C)C)c2oc(=O)cc(-c3ccccc3)c2c1O
inactive: [1] 0.0516 | [2] 0.00347 | [3] 0.107 | [4] 0.0124

Cc1cc(O)c(C)c2c1C(=O)Oc1c(C)c(O)c(C(=O)O)c(C)c1O2
inactive: [1] 0.09 | [2] 0.103 | [3] 0.0454 | [4] 0.145

COc1c2c(cc3ccoc13)C(=O)[C@H]1c3cc4c(cc3OC[C@H]1O2)OCO4
inactive: [1] 0.0834 | [2] 0.0158 | [3] 0.0793 | [4] -0.0539

NC(=O)NC(=O)Cc1ccccc1
inactive: [1] 0.103 | [2] 0.215 | [3] 0.184 | [4] 0.139

CC1(O)/C=C\C=C(\CO)C2CC(C)(C)C2(O)CC1 (stereo not drawn)
inactive: [1] 0.0666 | [2] 0.000836 | [3] 0.128 | [4] 0.00974

COc1cc2c(cc1OC)[C@@H]1C(=O)c3ccc4c(c3O[C@@H]1CO2)C=CC(C)(C)O4
active: [1] -0.591 | [2] -0.253 | [3] -2.11 | [4] -0.84

COc1ccccc1-c1coc2cc(O)ccc2c1=O
inactive: [1] 0.111 | [2] 0.0685 | [3] 0.111 | [4] -0.0147

COc1cc(C(=O)O)c(O)c2c1OCO2
inactive: [1] -0.00582 | [2] -0.144 | [3] 0.116 | [4] -0.0061

C[C@@H]1C[C@H]2[C@@H]3C[C@H](F)C4=CC(=O)C=C[C@]4(C)[C@@]3(F)[C@@H](O)C[C@]2(C)[C@H]1C(=O)COC(=O)C(C)(C)C
inactive: [1] 0.00935 | [2] -0.0577 | [3] 0.0831 | [4] -0.0529

COc1cc(O)c(C(=O)c2ccccc2)c(OC)c1
inactive: [1] 0.0618 | [2] 0.0186 | [3] 0.0469 | [4] 0.0894

OC[C@H]1O[C@@](CO)(O[C@H]2O[C@H](CO)[C@@H](O)[C@H](O)[C@H]2O)[C@@H](O[C@H]2O[C@H](CO)[C@@H](O)[C@H](O)[C@H]2O)[C@@H]1O
inactive: [1] 0.0123 | [2] 0.0415 | [3] 0.0346 | [4] 0.126

COCCOC(=O)C1=C(C)NC(=S)NC1c1ccccc1OC (stereo not drawn)
inactive: [1] 0.0949 | [2] 0.0382 | [3] 0.0563 | [4] 0.0651
